# This is a sample that favours compounds with a hit; in the whole collection about 2.2% have one here.
# TDP43 rescue – inhibitors of TDP-43 toxicity in yeast | TDP-43 expressing yeast growth rescue, BacTiter-Glo, 24 h | Potency, µM (titrated, usually from 46.1 µM), for inactives: at the highest dose growth rescue (activation), actives largely listed as activators | hit rate 1.8% among 410,000 | AID 652104; note: % of control where 0% means no effect; nearly all actives have a fitted effect of over 50% in size
#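 Cell-based yeast growth screen: TDP-43 expression induced in galactose, inoculum OD600=0.02 after raffinose pregrowth to mid-log. Read-out BacTiter-Glo luminescence at 24 hr, 30 deg C; inhibition of toxicity seen as signal increase.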
# Mito fusion yeast – mitochondrial division inhibition or fusion activation. S. cerevisiae fusion-defective mutant growth rescue, CellTiterGlo 48 h. Potency, µM (doses to about 46.1 µM), without a hit: at the top dose growth rescue (activation), usual class: activators. hit rate 0.23% among 320,000. AID 485298; note: % of control where 0% means no effect; nearly all actives have a fitted effect of over 45% in size
#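 Growth-rescue viability read-out: after 48 h at the non-permissive 37C in glycerol/ethanol YPEG, yeast mitochondrial fusion mutants are measured by CellTiterGlo luminescence; compounds (23 nl pinned per well) restoring growth score as division inhibitors or fusion activators.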
# aSyn rescue – inhibitors of alpha-synuclein toxicity in yeast | Potency, µM (highest dose often 46.1 µM), for inactives: at the top dose growth rescue (activation), usual class: activators | hit rate 0.14% among 370,000 | Yeast expressing alpha-synuclein, growth rescue, BacTiter-Glo, 24 h; note: % of control where 0% means no effect; nearly all actives have a fitted effect of over 65% in size
#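 Rescue of yeast growth: cells expressing toxic alpha-synuclein, induced in galactose at OD600 0.02, incubated with compound 24 h at 30 C. ATP luminescence quantified growth; inhibitors of toxicity appear as activators.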
# FUS suppressor – suppressors of FUS proteinopathy in yeast; S. cerevisiae FUS-expressing, growth rescue, OD600, 24 h; Potency, µM (top dose mostly 76.6 µM), actives largely listed as activators; hit rate 0.24% among 390,000; AID 1347120;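 note: plate controls were DMSO vehicle for no effect and reference control for full effect; nearly all actives have a fitted effect of over 55% in size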
#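 Yeast expressing FUS under galactose induction, OD 0.005 in 2% galactose medium; compounds in a dilution series, 24 h at 30C. Growth rescue by absorbance at 600 nm; CP55940 positive control, DMSO negative.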
# Abeta yeast res – restores growth of yeast expressing A-beta42 peptide; yeast expressing A-beta42, growth rescue, OD600, 48 h; response scale: 0% DMSO, 100% iron-clioquinol control; Potency, µM (series often up to 46.1 µM), actives largely listed as activators; hit rate 0.063% among 410,000; note: nearly all actives have a fitted effect of over 55% in size
#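 Yeast A-beta toxicity model in growth medium with pinned compounds, 48 h at 30 C; growth read as absorbance at 600 nm. Normalized to FeCl3/clioquinol equimolar mix (positive) and DMSO (negative).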
# The depositor's hits bear a star; i = inactive; ? = inconclusive; / = no result shown; [ ] = another dose, or the depositor's remark. Calls come from the whole dose curve; as a rule, active = well fitted curve in the direction sought with a large enough effect; inconclusive = small, poorly fitted or top-dose-only effect, or another doubt; inactive = no such curve, though single readings can be large; an effect the other way counts as inactive or inconclusive. Potency is the fitted concentration of half-maximal effect.
SMILES,TDP43 rescue,Mito fusion yeast,aSyn rescue,FUS suppressor,Abeta yeast res
CCOC(=O)[C@@]12CCCC3=C1N(CCC3)C(=O)[C@H]2CC(=O)NCCc1ccccc1OC,/,/,/,i,/
CCn1nc(C)c(/C=N/NC(=O)c2ccc3c(c2)c(C)c(C)n3Cc2ccccc2)c1C,5%,4%,2%,11µM*,i
Cc1cc(Br)ccc1OCCCN1CCC(C(O)(c2ccccc2)c2ccccc2)CC1,/,/,/,i,/
CC(C(=O)NCCCc1ccccc1)n1cccc1C(=O)c1ccccc1 (stereo not drawn),?,22µM*,6%,i,i
O=c1c(-c2ccc(Cl)cc2)c(C(F)(F)F)oc2c(CN3CCCCC3)c(O)ccc12,-9%,/,/,i,i
COc1ccc(S(=O)(=O)N(C)Cc2cccs2)cc1Br,16µM*,9%,13%,i,i
CNc1ccc(C=C2c3ccccc3-c3ccccc32)cc1,/,/,-19%,/,/
Cc1ccc(C(=O)Cn2nc(C)c([N+](=O)[O-])c2C)c(C)c1,20%,-2%,2%,i,i
CCOc1ccc(N(CC(=O)Nc2c(C)n(C)n(-c3ccccc3)c2=O)S(=O)(=O)c2ccc(C)c(C)c2)cc1,/,/,/,i,/
O=c1ccc(-c2ccccc2)nn1Cc1ccc(Cl)cc1,20µM*,/,?,i,i
Cc1ccc(SCc2nc(-c3ccccc3)no2)cc1,8%,-3%,-13%,i,i
CC(C)c1ccc(NC(=O)c2ccc(CN3CC(=O)N4CCCCC4C3=O)cc2)cc1 (stereo not drawn),12%,/,/,i,i
COc1cc(C(O)c2nc(-c3cccs3)cs2)ccc1F (stereo not drawn),0%,/,11%,i,i
O=C(COC(=O)c1cccnc1Cl)c1cccc(Cl)c1,11µM*,-6%,/,i,i
O=C(Cc1cccc(F)c1)NO,/,/,2%,/,/
CC(C)(C)c1ccc(C(=O)NNC(=S)NC(=O)c2cccnc2)cc1,?,-47%,11µM*,?,i
COc1ccc(-c2nc(CSCC(=O)NCc3ccccc3Cl)c(C)o2)cc1OC,25µM*,/,/,i,i
COC(=O)CSc1ncc(S(=O)(=O)c2ccccc2)c(=O)[nH]1,-16%,-11%,3%,i,i
CCc1ccccc1NC(=O)Cn1c(=O)n(CCCCCC(=O)NCc2ccc(C)cc2)c(=O)c2sccc21,-3%,/,/,i,i
Cc1occc1C(=O)N1CCN(c2ccc([N+](=O)[O-])cc2)CC1,0%,0%,-1%,i,i
CC(=O)c1cccc(Nc2ccc(Br)cc2)c1,14µM*,/,-13%,i,i
C/C(=N\Nc1ccccc1Cl)c1ccc(-n2ccnc2)cc1,7.1µM*,-17%,0%,i,i
CN1C(=O)/C(=C2\SC(N3CCCCCC3)=NC2=O)c2ccccc21,16µM*,14%,7%,i,i
COc1cc(NC(=S)NCCN2CCOCC2)cc(OC)c1OC,-13%,3%,-9%,i,25µM*
Cn1c2ccccc2c2ncn(CCCN3CCOCC3)c(=O)c21,6%,-5%,-3%,i,i
SMILES,TDP43 rescue,Mito fusion yeast,aSyn rescue,FUS suppressor,Abeta yeast res
CCOc1ccc(NC(=O)CSc2nnc3c(n2)[nH]c2ccc(S(=O)(=O)N4CCCCC4)cc23)cc1,/,/,-5%,/,/
NS(=O)(=O)c1ccc(CCNC(=O)CSc2ncnc3ccccc23)cc1,-9%[0.397 µM],8%,0%,i,i
Cc1ccc(C(=O)NC2CCc3ccccc3C2=O)cc1 (stereo not drawn),14µM*,-3%,-3%,i,i
N.N.O=C(O)C1(C(=O)O)CCC1.[Pt],/,/,0%,/,/
CCOc1ccc(S(=O)(=O)NCCc2c(C)[nH]c3c(Cl)cccc23)cc1C,?,/,/,i,i
O=S(=O)(NCCc1ccccc1)c1cnc(Cl)c(Br)c1,11µM*,10%,13%,/,i
Cn1c(COc2cccc3ccccc23)nnc1SCC(=O)OC1CCCCC1,25µM*,9%,?,?,i
Cc1ccc(C(C(=O)NCc2ccccc2)N(Cc2cccs2)C(=O)c2ccc3c(c2)OCCO3)cc1 (stereo not drawn),-14%,27%,3%,?,i
Cc1noc2ncnc(N3CCN(c4ccccc4F)CC3)c12,22µM*,/,?,i,i
Cc1ccc(-n2cnc3cc(C(=O)NCCC4=CCCCC4)ccc32)c(C)c1,25µM*,/,/,?,i
O=C(c1ccc2c(c1)N(Cc1cccc(Cl)c1)C(=O)c1ccccc1S2(=O)=O)N1CCCCCC1,12%,/,/,?,i
O=C(CSc1nncs1)NCc1ccc2c(c1)OCO2,13µM*,-6%,-1%,i,i
COc1ccc(-c2cc(C(F)(F)F)c3c(=O)n(-c4ccccc4)[nH]c3n2)cc1,8.9µM*,13%,/,i,i
O=C(N[C@@H]1CCCc2c1cnn2-c1ccc(F)cc1F)c1ccccn1,/,/,/,i,/
CN(C(=O)c1ccc(NC(=O)Cc2cccc(NC(=O)C3CCCN(C(=O)C4CCC4)C3)c2)cc1)C1CCCC1 (stereo not drawn),-19%,-1%,2%,?,i
COc1ccc(S(=O)(=O)Nc2cccc3cccnc23)c([N+](=O)[O-])c1,/,/,22µM*,/,/
COc1cnc(-c2ccccn2)nc1Sc1ccc(F)cc1,-19%,7%,9%,i,10µM*
CC1CCCN(c2ccc(C(=O)Nc3ccc4c(c3)OCO4)cc2[N+](=O)[O-])C1 (stereo not drawn),?,18µM*,11%,?,i
COc1cccc(C(=O)N2c3ccccc3Sc3ccccc32)c1,22µM*,?,24%,i,i
COc1ccccc1CNc1ncnc2c1cnn2-c1ccc(C)cc1,35µM*,/,/,i,i
Cc1c(CCC(=O)O)c(=O)oc2c(C)c3occ(-c4ccc(Cl)cc4)c3cc12,10%,20%,8%,i,i
Cc1ccc(-c2csc(NC(=O)CSc3nc(C)cs3)n2)cc1,?,3%,-5%,i,i
COc1ccc(N2CCC(CNC(=S)Nc3cc(C)cc(C)c3)C2)cc1 (stereo not drawn),?,14%,5%,?,?
c1ccc(Sc2ncnc3c2oc2ccccc23)cc1,13µM*,0%,-1%,i,i
Cc1cccc(N2CCN(C(=O)c3ccc4c(c3)c(C)c(C)n4C)CC2C)c1 (stereo not drawn),16µM*,-6%,1%,?,i
COC(=O)c1ccc(C2C=C(c3ccc(Cl)cc3)Nc3nc4ccccc4n32)cc1 (stereo not drawn),10µM*,/,/,i,i
O=C(CSCc1ccc(F)cc1)Nc1nc2c(s1)CCCC2,14µM*,-12%,12%,i,i
Cc1ccc(Cn2c(-c3ccccc3)nc3ccccc32)cc1,25µM*,/,/,i,i

# Source: PubChem BioAssay
